Shown are actives, neighbours in structure and some others; about 3.4% of the full set was active somewhere.
PLCg1 inh: PLC-gamma1 (human) inhibition, primary screen; P19174; purified PLC-gamma1, fluorogenic substrate, fluorescence; inhibition, % at 12.2 µM; 370,000 compounds, 0.84% hits; AID 720700; in the data active means inhibition above about 9.5%
PLCb3 inh: inhibitors of human phospholipase C beta3 | inhibition, % at 12.2 µM | AID 720704 | Purified PLC-beta3, fluorogenic substrate, fluorescence | Q01970 | 370,000 compounds, 0.18% hits; in the data active means inhibition above about 11%;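 further: 0% = median of compound wells on plate and 100% = full blocker control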
proKLK7 act: proKLK7 (human) activation, primary screen. 370,000 compounds, 0.9% hits. activation, % at 7 µM. purified proKLK7, EDANS-DABCYL substrate fluorescence; 100% is mature enzyme control, 0% vehicle. AID 652039;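 active means activation above the mean of all tested compounds plus 3 SD, computed per campaign excluding outliers beyond control limits, cut at about 13% in these data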
ADAM10 inh: inhibits human ADAM10 | recombinant ADAM10, EDANS/DABCYL FRET peptide cleavage, 3 h | inhibition, % at 7 µM | 370,000 compounds, 0.62% hits | AID 720582;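 active means inhibition above a per-campaign cutoff equal to the mean of compounds falling between control-based bounds plus 3 SD, cut at about 20% in these data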;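 further: 0% = DMSO wells while the 100% control is not disclosed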
ADAM17 inh: inhibitors of human ADAM17; inhibition, % at 6.95 µM; P78536; recombinant ADAM17, EDANS/DABCYL FRET peptide cleavage; 370,000 compounds, 0.83% hits;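 active means inhibition above the mean of compounds lying between control limits plus 3 SD, set per campaign, cut at about 8.5% in these data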;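 further: 0% = DMSO-only wells as the low control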
HGIII-sPLA2 inh: Blocks human group III sPLA2 activity; QFRET BODIPY PC-A2 liposome hydrolysis, fluorescence; inhibition, % at 12.2 µM; 370,000 compounds, 0.56% hits; AID 743126;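 active means inhibition above mean plus 3 SD of compounds lying within the high and low control bounds, cut at about 19% in these data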;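 further: 0% = median of test compound wells and 100% = no enzyme DMSO wells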
Target sequence (Q9NZ20 whole entry, looked up): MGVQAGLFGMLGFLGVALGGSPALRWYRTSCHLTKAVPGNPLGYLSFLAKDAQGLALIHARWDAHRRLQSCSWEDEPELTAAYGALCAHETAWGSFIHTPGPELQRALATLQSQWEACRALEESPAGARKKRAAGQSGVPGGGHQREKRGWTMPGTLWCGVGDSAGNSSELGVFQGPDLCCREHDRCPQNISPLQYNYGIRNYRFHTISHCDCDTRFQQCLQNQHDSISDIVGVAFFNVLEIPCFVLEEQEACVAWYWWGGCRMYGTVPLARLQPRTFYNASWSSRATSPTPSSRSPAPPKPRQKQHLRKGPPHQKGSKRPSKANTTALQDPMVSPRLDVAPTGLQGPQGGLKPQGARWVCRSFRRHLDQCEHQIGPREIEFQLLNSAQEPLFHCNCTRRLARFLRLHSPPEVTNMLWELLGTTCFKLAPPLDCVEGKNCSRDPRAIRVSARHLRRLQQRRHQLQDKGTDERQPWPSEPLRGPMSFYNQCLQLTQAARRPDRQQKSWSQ
ADAM10 confirm: confirmation of inhibitors of human ADAM10; AID 743208; 2,100 compounds, 1% hits; inhibition, % at 6.95 µM; shares compounds with ADAM10 inh; ADAM10 QFRET peptide cleavage, EDANS fluorescence;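 active means inhibition above about 20% chosen separately for each screening run, limit read from the data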;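 further: 0% = DMSO wells and 100% = marimastat wells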
ADAM17 counter: inhibits human ADAM17 in ADAM10 exosite counter-screen; shares compounds with ADAM10 inh; ADAM17 QFRET peptide cleavage, EDANS fluorescence; inhibition, % at 6.95 µM; 2,100 compounds, 0.5% hits; AID 743214;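 active means mean triplicate inhibition above the solvent-only control wells' mean plus 3 SD, cut at about 12% in these data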;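 further: 0% = DMSO wells and 100% = marimastat wells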
ADAM10 counter: inhibits human ADAM10 in ADAM17 exosite counter-screen | inhibition, % at 6.95 µM | AID 743256 | shares compounds with ADAM17 inh | recombinant ADAM10, EDANS/DABCYL FRET peptide cleavage, 3 h | 2,900 compounds, 47% hits;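 active means mean inhibition over the triplicate runs exceeds the activity threshold set in the earlier primary screen, cut at about 20% in these data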;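 further: 0% = DMSO wells and 100% = marimastat wells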
ADAM17 confirm: confirmation of inhibitors of human ADAM17; shares compounds with ADAM17 inh; recombinant ADAM17, EDANS/DABCYL QFRET peptide cleavage; inhibition, % at 6.95 µM; 2,900 compounds, 65% hits;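 active means mean inhibition across replicates above the hit cutoff set in the primary screen, cut at about 8.5% in these data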;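 further: 0% = DMSO wells and 100% = marimastat wells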
Starred values were filed as active, the others as inactive.

Results for CC(C)C[C@H](NC(=O)c1nc[nH]c1C(=O)NCC(=O)OCc1ccccc1)C(=O)OCc1ccccc1 ?
PLCg1 inh: 9.5; PLCb3 inh: -3.8; proKLK7 act: 0.0; ADAM10 inh: 45.0*; ADAM17 inh: 23.8*; HGIII-sPLA2 inh: -25.3; ADAM10 confirm: 6.4; ADAM17 counter: 2.3; ADAM10 counter: 36.3*; ADAM17 confirm: 20.6*

What do the screens show for `COc1cccc(C=NN(C)c2c([N+](=O)[O-])cc(C(F)(F)F)cc2[N+](=O)[O-])c1O`?
PLCg1 inh: 2.5; PLCb3 inh: 2.4; proKLK7 act: -0.3; ADAM10 inh: 23.7*; ADAM17 inh: 11.8*; HGIII-sPLA2 inh: 2.8; ADAM10 confirm: 3.1; ADAM17 counter: 1.7; ADAM10 counter: 26.7*; ADAM17 confirm: 15.9*

How did CC(C)N1CCCCC(NC(=O)c2ccc(Cl)cc2Cl)C1=O (configuration not stated) do in these assays?
PLCg1 inh: 3.5; PLCb3 inh: 3.5; proKLK7 act: 0.2; ADAM10 inh: -10.9; ADAM17 inh: -8.1; HGIII-sPLA2 inh: 11.3

How did Cc1ccc(S(=O)(=O)Nc2ccc(-c3csc(-c4ccccc4)n3)cc2)cc1 do in these assays?
PLCg1 inh: -31.4; PLCb3 inh: -31.3; proKLK7 act: -1.4; ADAM10 inh: 31.1*; ADAM17 inh: 15.5*; HGIII-sPLA2 inh: -49.9; ADAM10 confirm: 19.1; ADAM17 counter: 5.5; ADAM10 counter: 24.1*; ADAM17 confirm: 19.8*

How did COc1cc(/C=C2\SC(=S)N(Nc3ncc(C(F)(F)F)cc3Cl)C2=O)ccc1O do in these assays?
PLCg1 inh: -118.4; PLCb3 inh: -161.9; proKLK7 act: 2.8; ADAM10 inh: 34.4*; ADAM17 inh: 12.1*; HGIII-sPLA2 inh: -24.5; ADAM10 confirm: 4.4; ADAM17 counter: 1.2; ADAM10 counter: 34.6*; ADAM17 confirm: 18.7*

Results for CCc1nc2ccc(C(=O)Nc3ccc(OC)c(OC)c3)cn2c1N(CC)Cc1cccc(Br)c1 ?
PLCg1 inh: -37.9; PLCb3 inh: -53.6; proKLK7 act: -0.6; ADAM10 inh: 25.8*; ADAM17 inh: 12.1*; HGIII-sPLA2 inh: -15.7; ADAM10 confirm: 10.9; ADAM17 counter: 3.6; ADAM10 counter: 10.7; ADAM17 confirm: 9.8*

What do the screens show for `CC(OC(=O)c1ccc2ccccc2c1)C(=O)N(C)Cc1ccccc1` (configuration not stated)?
PLCg1 inh: -5.0; PLCb3 inh: -3.7; proKLK7 act: -0.1; ADAM10 inh: -17.9; ADAM17 inh: -5.8; HGIII-sPLA2 inh: -4.1

How did O=C(NC(NC(=S)Nc1cccc(Cl)c1)C(Cl)(Cl)Cl)OCc1ccccc1 (configuration not stated) do in these assays?
PLCg1 inh: -0.1; PLCb3 inh: 2.1; proKLK7 act: 0.2; ADAM10 inh: 28.4*; ADAM17 inh: 10.3*; HGIII-sPLA2 inh: -11.3; ADAM10 confirm: 11.5; ADAM17 counter: 3.8; ADAM10 counter: 35.0*; ADAM17 confirm: 20.2*

Results for CCOC(=O)[C@@]12CCC3=C1N(CCC3)C(=O)[C@H](CC(=O)N1CCN(C(=O)C3CC3)CC1)C2 ?
PLCg1 inh: -0.3; PLCb3 inh: -2.1; proKLK7 act: 0.7; ADAM10 inh: -8.8; ADAM17 inh: -9.7; HGIII-sPLA2 inh: 10.4

How did COc1ccccc1NC(=O)CN1C(=O)NC2(CCCCCCC2)C1=O do in these assays?
PLCg1 inh: 6.7; PLCb3 inh: 7.4; proKLK7 act: 0.4; ADAM10 inh: 2.5; ADAM17 inh: 6.1; HGIII-sPLA2 inh: 0.0

Results for COc1cccc(N(C)C(=O)[C@@H](C2CC2)[C@@H](O)c2ccc3ccccc3c2)c1 ?
PLCg1 inh: 0.4; PLCb3 inh: 0.9; proKLK7 act: -0.1; ADAM10 inh: 9.7; ADAM17 inh: 0.6; HGIII-sPLA2 inh: -8.4

What do the screens show for `CC(=O)c1cccc(NC(=O)c2cc(-c3ccco3)nc3ccccc23)c1`?
PLCg1 inh: -224.5; PLCb3 inh: -370.9; proKLK7 act: -4.5; ADAM10 inh: -237.1; ADAM17 inh: -81.1; HGIII-sPLA2 inh: -4.5

Results for CC1=CC(c2ccc(Cl)cc2)n2ncnc2N1 (configuration not stated) ?
PLCg1 inh: -104.7; PLCb3 inh: -102.2; proKLK7 act: 0.0; ADAM10 inh: -444.5; ADAM17 inh: -94.0; HGIII-sPLA2 inh: -0.6

How did Cc1ccc(NC(=O)CN(C)C(=O)c2cccnc2Nc2cccc(C(F)(F)F)c2)cc1 do in these assays?
PLCg1 inh: 2.8; PLCb3 inh: -6.6; proKLK7 act: 0.8; ADAM10 inh: 36.5*; ADAM17 inh: 13.4*; HGIII-sPLA2 inh: -2.0; ADAM10 confirm: 10.0; ADAM17 counter: 2.3; ADAM10 counter: 51.7*; ADAM17 confirm: 28.5*

How did CC(C)CCNC(=O)NC(=O)CSc1nnc(COc2ccccc2Cl)o1 do in these assays?
PLCg1 inh: 6.8; PLCb3 inh: 2.2; proKLK7 act: -1.1; ADAM10 inh: 22.9*; ADAM17 inh: 9.8*; HGIII-sPLA2 inh: -32.4; ADAM10 confirm: 2.9; ADAM17 counter: 0.1; ADAM10 counter: 6.5; ADAM17 confirm: 5.5

Results for CC(C)C(NS(=O)(=O)c1c(Cl)cccc1Cl)C(=O)OCC(=O)c1c[nH]c2ccccc12 (configuration not stated) ?
PLCg1 inh: -6.1; PLCb3 inh: -1.8; proKLK7 act: 0.1; ADAM10 inh: 28.1*; ADAM17 inh: 14.9*; HGIII-sPLA2 inh: -49.7; ADAM10 confirm: 5.7; ADAM17 counter: 1.7; ADAM10 counter: 18.9; ADAM17 confirm: 13.7*

How did CN(Cc1ccccc1)c1ccc(C(CC(N)=O)NC(=O)c2ccc(Br)cc2)cc1[N+](=O)[O-] (configuration not stated) do in these assays?
PLCg1 inh: 6.0; PLCb3 inh: 4.7; proKLK7 act: 0.9; ADAM10 inh: 38.1*; ADAM17 inh: 15.4*; HGIII-sPLA2 inh: -2.1; ADAM10 confirm: 6.1; ADAM17 counter: 1.5; ADAM10 counter: 21.1*; ADAM17 confirm: 12.8*

Screening data: PubChem BioAssay, The Scripps Research Institute Molecular Screening Center
